Rows were chosen to be rich in hits. Some 14% of all compounds tested hit in one or more screens of this group.
Sm TGR block – inhibitors of Schistosoma mansoni thioredoxin glutathione reductase; purified TGR, DTNB reduction, TNB absorbance 405 nm; Q962Y6; Potency, µM (series often up to 114 µM), usual class: inhibitors; 360,000 tested, 3% active; AID 485364; note: nearly all actives have a fitted effect of over 60% in size
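First, TGR (20 nM dispensed) and NADPH were mixed with compound. Second, a 15 min room-temperature incubation followed. Third, further NADPH and then DTNB were added to start the reaction. Finally, TNB absorbance was monitored kinetically.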
Pf growth 48h – inhibits P. falciparum growth in the first generation, 48 h. AID 504832. 310,000 tested, 5.9% active. P. falciparum luciferase growth in erythrocytes, 48 h. Potency, µM (highest dose often 28.7 µM), most hits filed as inhibitors
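Growth was read as firefly luciferase luminescence after a 48 h, 37 C, 5% CO2 exposure of compounds to reporter-bearing P. falciparum cultures (0.1% parasitemia, 2% hematocrit final) in Albumax-supplemented RPMI 1640.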
FBPA Giardia inh – inhibitors of Giardia lamblia fructose-1,6-bisphosphate aldolase. purified Giardia FBPA. Potency, µM (doses to about 59.6 µM), most hits filed as inhibitors. 290,000 tested, 0.71% active. AID 2451; note: nearly all actives have a fitted effect of over 55% in size
Target sequence (A8B2U2 whole entry, looked up): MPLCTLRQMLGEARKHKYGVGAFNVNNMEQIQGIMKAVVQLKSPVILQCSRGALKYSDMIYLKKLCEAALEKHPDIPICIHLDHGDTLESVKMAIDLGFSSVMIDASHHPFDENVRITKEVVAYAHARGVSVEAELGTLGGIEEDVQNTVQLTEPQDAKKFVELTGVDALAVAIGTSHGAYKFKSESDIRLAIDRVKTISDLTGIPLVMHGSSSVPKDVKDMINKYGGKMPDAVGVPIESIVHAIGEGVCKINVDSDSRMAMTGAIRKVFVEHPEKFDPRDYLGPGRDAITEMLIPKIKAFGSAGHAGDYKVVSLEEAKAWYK
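Giardia FBPA (40 nM reagent) was preincubated 10 min at RT with compound (up to 57.5 uM final), then substrate plus GAPDH/TPI/NAD/arsenate coupling system with diaphorase/resazurin was added; resorufin fluorescence (525/598 nm) was read after 20 min.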
HCMV inh – human cytomegalovirus inhibition | HFF cells, HCMV-luciferase reporter, 72 h; hits give low values | 410,000 tested, 4.5% active | activity change, negative = inhibition, % at 57.5 µM | AID 1259415; in the data active = activity change below about -60%; inconclusive = no clear call, values can overlap the other calls; inactive = above about -39%
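Inhibition of viral replication was scored as loss of reporter luminescence in HFFs infected with HCMV-luciferase (MOI 1 PFU/cell) for 72 h; compounds tested at 2 doses, normalized to buffer and Salinomycin controls.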
Pf growth 96h – inhibits malaria parasite growth, 96 h. 320,000 tested, 6.9% active. Potency, µM (titrated, usually from 28.7 µM), actives largely listed as inhibitors. P. falciparum luciferase reporter growth, 96 h
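Erythrocytes infected with luciferase-expressing P. falciparum were dispensed at 2% hematocrit and 0.05% parasitemia (final), then incubated with compounds 96 hours at 37 C in 5% CO2. Luminescence after detection reagent addition reported growth.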
A number is an active result; i = inactive; ? = inconclusive; nt = no result shown; [ ] = another dose, or the depositor's remark. Unless noted, calls come from the whole dose curve; as a rule, active = well fitted curve in the direction sought with a large enough effect; inconclusive = small, poorly fitted or top-dose-only effect, or another doubt; inactive = no such curve, though single readings can be large; an effect the other way counts as inactive or inconclusive.

SMILES | Sm TGR block | Pf growth 48h | FBPA Giardia inh | HCMV inh | Pf growth 96h
CCC[C@H]1[C@@H](NS(=O)(=O)c2ccc(Cl)cc2)CC[C@@]23CCCN2C(=O)CCC[C@@H]13 | nt | nt | nt | i | nt
COc1ccc(NC(=O)CCNS(=O)(=O)c2cccc3nsnc23)c(OC)c1 | i | i | i | i | i
CCC(Cc1ccccc1)NCc1c(C(=O)O)c(C)n(Cc2ccccc2)c1C (stereo not drawn) | i | i | i | -74 | ?
COc1nc(NCCc2ccc(OC)c(OC)c2)nc(OC)n1 | i | i | i | -99 | nt
Cc1cscc1-c1nc(NCC2CC2)nc2ccsc12 | nt | nt | nt | i | nt
Cc1cc(N2CCCC(C(=O)Nc3cccc4ccccc34)C2)n2ncnc2n1 (stereo not drawn) | i | ? | i | -69.2 | i
Cc1cnc(NC(=O)c2nn(C)cc2[N+](=O)[O-])s1 | nt | i | i | -99.0 | i
CCc1ccc(NC(=O)CSc2nc3ccccc3c(=O)n2CCNC(C)=O)cc1 | i | nt | nt | i | nt
CC(C)Oc1ccc(C(=O)N2CCCc3ccccc32)cc1 | i | ? | i | i | i
O=C(CCSc1ccc(Cl)cc1)N1CCCCCC1 | i | i | i | i | 1µM
Cc1c(Cl)ccc2c(C(=O)NC(C)c3ccncc3)cc(-c3ccncc3)nc12 (stereo not drawn) | i | 4.1µM | i | nt | i
CNc1nc2cnc(-c3ccc(OC)c(OC)c3)cc2n1Cc1ccccc1 | nt | nt | nt | i | nt
CN1c2ccccc2-c2nc3ccccc3n2C1c1ccncc1 (stereo not drawn) | i | ? | i | i | ?
Cc1cc(C)nc(NN=C2CCCC2)n1 | i | 11.7µM | ? | i | ?
Cc1cc(N2C(=O)C3C4C=CC(C4)C3C2=O)ccc1Br (stereo not drawn) | i | i | i | i | 11.7µM
Cc1cccc(-c2nc(CS(=O)CC(=O)N3CCc4ccccc4C3)c(C)o2)c1 (stereo not drawn) | ? | nt | i | nt | i
C=CCc1cccc(/C=N/NC(=O)CNc2ccccc2)c1O | i | ? | i | -99 | ?
CCCC1(c2ccccc2)NC(=O)N(CC(=O)c2[nH]c(C)c(C(=O)OCC)c2C)C1=O (stereo not drawn) | i | 4.1µM | i | i | 8.3µM
O=C(c1ccccc1Cc1ccccc1)N1CCN(S(=O)(=O)c2ccccc2Br)CC1 | i | 12µM | nt | -72 | 7.4µM
Cc1ccccc1-n1c(SCC(=O)NCc2cccs2)nc2ccccc2c1=O | i | i | i | i | ?
CN(C(=O)c1ccc2c(c1)N(Cc1cccc(Cl)c1)C(=O)c1ccccc1S2(=O)=O)C1CCCCC1 | i | nt | nt | -79 | nt
O=C(Nc1nc2ccccc2n1CCN1CCOCC1)c1cn(-c2ccccc2)nc1-c1ccccc1 | i | 10.4µM | i | ? | ?
COc1nnc(-c2ccc(C(=O)N3C[C@@H]4C[C@H](C3)c3cccc(=O)n3C4)cc2)c2ccccc12 | i | ? | i | i | 2.6µM
O=C1C=C[C@@H](O)[C@H]2[C@@H]3C(=O)N(C4CCCCC4)C(=O)[C@@H]3CC[C@H]12 | nt | nt | i[12.9 µM] | nt | nt
Cc1cccc(NC(=O)Cc2ccc(F)cc2)c1 | i | nt | i | i | i
SMILES | Sm TGR block | Pf growth 48h | FBPA Giardia inh | HCMV inh | Pf growth 96h
COc1cccc(-c2cc(C(=O)Nc3ccc(F)cc3)[nH]n2)c1 | i | nt | nt | i | nt
O=C(c1ccc(-c2ccc([N+](=O)[O-])cc2)o1)N1CCCC(C(F)(F)F)C1 (stereo not drawn) | ? | 9.28µM | nt | -75.8 | i
Cc1ccccc1NC(=O)Cn1c(SCC(=O)Nc2ccc(F)cc2)nc2ccccc21 | i | nt | nt | -64 | nt
Cc1ncsc1CCOC(=O)C1C2CC3CC(C2)CC1C3 (stereo not drawn) | i | ? | i | ? | 13µM
O=C(c1cccs1)N1CCC(c2nc3c(nnn3Cc3cccc(Cl)c3)c(=O)[nH]2)CC1 | i | 4.7µM | i | i | i
COc1ccc(NC(=O)C2CCCCN2N)cc1OC (stereo not drawn) | i | i | i | i | i
Cc1nn(CCCC(=O)Nc2cc(Oc3ccc(F)cc3)cc([N+](=O)[O-])c2)c(C)c1[N+](=O)[O-] | i | i | i | i | ?
COc1ccc(-c2csc(C(C)(O)c3ccc(F)c(F)c3)n2)cc1 (stereo not drawn) | nt | nt | nt | -63.5 | nt
Cc1ccc(NC(=O)Cn2c(=O)cc(-c3ccccc3)c3c(C)nn(C)c32)c(Cl)c1 | i | nt | nt | i | nt
Nc1ncc2c(n1)-c1ccoc1CC2 | i | i | i | i | i
Cc1ccc(S(=O)(=O)N2CCN(C(=O)CCNC(=O)c3ccccc3Cl)CC2)cc1 | i | ? | nt | i | ?
CCOc1ccccc1N1CCN(C(=O)c2ccccc2OCc2c(C)noc2C)CC1 | i | ? | nt | i | ?
CCc1cc(=O)oc2cc(OCC(=O)NCCCN3CCCC3=O)c(Cl)cc12 | i | ? | nt | i | 11.7µM
Cc1ccc(N2C(N)=C(C#N)C(c3ccsc3)C3=C2CC(C)(C)CC3=O)cc1 (stereo not drawn) | i | ? | i | -100.7 | i
CCOc1cc(CNc2ccc3c(c2)OCCO3)cc(Br)c1OC | i | nt | i | -86.5 | ?
CC(=O)N1CCN(Cc2nc3cc(NC(=O)c4ccccc4C)ccc3n2C)CC1 | i | i | i | i | ?
CCCOc1cc(C)nc(-c2ccccc2O)n1 | i | i | i | -64.7 | i
Cc1oc(-c2ccccc2F)nc1CSCC(=O)NC1CCCC1 | i | i | i | i | 1.47µM
Cc1cccc(N2C(=O)CC(Sc3nnc(C)s3)C2=O)c1 (stereo not drawn) | 3.5µM | i | i | i | i
CC(C)(C)c1ccc(S(=O)(=O)N2CCC(CO)(CC3CCCCO3)CC2)cc1 (stereo not drawn) | i | 2.3µM | i | i | ?
NC(N)=N/N=C/c1ccc(N(c2ccccc2)c2ccccc2)cc1 | i | 2.33µM | i | -97.5 | 2.08µM
COc1ccc(OC)c(C(=O)CN2C(=O)NC(C)(c3ccccc3)C2=O)c1 (stereo not drawn) | i | i | i | -61 | i
Cc1csc(CNc2ncnc3ccc(-c4c(C)noc4C)cc23)c1 | nt | nt | i | nt | nt
COc1ccc(/C=C/C(=O)NCCc2ccc(S(N)(=O)=O)cc2)cc1 | i | i | i | i | i
CCc1cccc(N(C)C(N)=Nc2cccc3ccccc23)c1 | i | 13µM | i | i | 9.5µM
COc1ccccc1N1CCN(Cc2cc(Br)c(O)c3ncccc23)CC1 | 3.2µM | nt | ? | -95 | ?
